# Reference: PubChem BioAssay (Tox21)
# Records with an inconclusive call do not appear. Entries that show only a call come without a potency. Active and inactive are the calls of the source. Unless noted, the call rests on the fitted dose curve; in most records, active means well fitted curve in the direction sought with a large enough effect in the repeat runs; inconclusive means weak or mixed curves; inactive means no such curve, though single readings can be large; an effect the other way counts as inactive or inconclusive.
# What was measured:
# [1] = biological target: Aryl hydrocarbon receptor (Homo sapiens) (UniProt P35869); assay: qHTS assay to identify small molecule that activate the aryl hydrocarbon receptor (AhR) signaling pathway (AID 743085); further: nearly all actives have a fitted effect of over 15% in size; further: potency means the concentration at half of the fitted maximal effect;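 on activation: HG2L7.5c1 human HepG2 liver cells with stably integrated DRE-driven firefly reporter; series mostly up to about 70 µM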
# Aryl hydrocarbon receptor (Homo sapiens), sequence (P35869 whole entry, looked up): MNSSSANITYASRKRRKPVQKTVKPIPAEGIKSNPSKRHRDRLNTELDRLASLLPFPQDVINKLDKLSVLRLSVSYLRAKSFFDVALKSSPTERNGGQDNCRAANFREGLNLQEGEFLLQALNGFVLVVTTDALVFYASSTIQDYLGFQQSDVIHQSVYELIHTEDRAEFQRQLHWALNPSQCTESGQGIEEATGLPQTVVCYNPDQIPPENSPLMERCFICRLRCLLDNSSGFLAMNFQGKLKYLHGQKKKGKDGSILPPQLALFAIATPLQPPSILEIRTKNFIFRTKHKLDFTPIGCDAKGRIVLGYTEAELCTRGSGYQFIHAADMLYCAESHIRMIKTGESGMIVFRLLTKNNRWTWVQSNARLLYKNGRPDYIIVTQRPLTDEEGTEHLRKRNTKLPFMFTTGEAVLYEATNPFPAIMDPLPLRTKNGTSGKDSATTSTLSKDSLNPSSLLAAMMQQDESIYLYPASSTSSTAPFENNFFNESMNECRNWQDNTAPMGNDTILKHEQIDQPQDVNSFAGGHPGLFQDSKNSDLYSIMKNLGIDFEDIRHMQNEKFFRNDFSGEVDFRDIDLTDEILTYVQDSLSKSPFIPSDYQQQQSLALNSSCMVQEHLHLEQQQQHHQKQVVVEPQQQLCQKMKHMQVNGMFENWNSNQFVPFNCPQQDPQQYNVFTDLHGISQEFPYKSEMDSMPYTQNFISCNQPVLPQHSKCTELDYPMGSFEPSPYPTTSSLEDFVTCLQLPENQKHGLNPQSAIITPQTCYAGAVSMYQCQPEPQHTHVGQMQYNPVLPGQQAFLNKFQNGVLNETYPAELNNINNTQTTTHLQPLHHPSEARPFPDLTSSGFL
# Outline: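 Cell line HG2L7.5c1 (human hepatoma, 20× DRE-luc). Plated, 5 h 37C, compound/DMSO added, 24 h 37C. CellTiter-Fluor 30 min 37C → fluorescence; then ONE-Glo 30 min RT → luminescence.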
# [2] = qHTS assay to identify small molecule antagonists of the peroxisome proliferator-activated receptor gamma (PPARg) signaling pathway - cell viability counter screen (AID 743194); further: nearly all actives have a fitted effect of over 55% in size; further: potency means the concentration at half of the fitted maximal effect
# Outline: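 Viability was measured as CellTiter-Glo luminescence in GeneBLAzer PPARg UAS-bla HEK293H cells. These cells had been exposed 17 h at 37 C to compounds together with rosiglitazone at 50 nM final, with the beta-lactamase readout taken in the same wells.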
# [3] = qHTS assay for small molecule agonists of the antioxidant response element (ARE) signaling pathway - cell viability counter screen (AID 743203; calls by dose curve; further: nearly all actives have a fitted effect of over 55% in size; further: potency means the concentration at half of the fitted maximal effect)
# Outline: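 Compounds in DMSO were pinned onto ARE-bla HepG2 cells plated 5 hrs earlier at 2,000 cells/well. Sixteen hours later at 37C/5% CO2, CellTiter-Glo was added and luminescence measured after 30 min at room temperature.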
# [4] = qHTS assay to identify small molecule that activate the aryl hydrocarbon receptor (AhR) signaling pathway - cell viability counter screen (AID 743086); further: nearly all actives have a fitted effect of over 45% in size; further: potency means the concentration at half of the fitted maximal effect
# Outline: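 Cytotoxicity counter screen: CellTiter-Fluor signal (30 min, 37 C) in 4000 HepG2 cells/well carrying the DRE-luciferase reporter, following 24 h compound exposure at 37 C.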
# [5] = qHTS assay for small molecule agonists of the antioxidant response element (ARE) signaling pathway (AID 743202; active means well fitted activation curve with a large enough effect in the signal ratio in the repeat runs, not every such curve was filed as active; the % refers to the signal ratio; further: potency means the concentration at half of the fitted maximal effect)
# Outline: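 Quantitative high-throughput format in HepG2 cells bearing an integrated ARE-beta-lactamase reporter. Compound exposure lasted 16 h at 37 C, and fluorescence was read 2 h after adding LiveBLAzer B/G substrate at room temperature.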
# [6] = biological target: Peroxisome proliferator-activated receptor gamma (Homo sapiens) (UniProt P37231); assay: qHTS assay to identify small molecule agonists of the peroxisome proliferator-activated receptor gamma (PPARg) signaling pathway (AID 743094; active means well fitted activation curve with a large enough effect in the signal ratio in the repeat runs, not every such curve was filed as active; the % refers to the signal ratio)
# Peroxisome proliferator-activated receptor gamma (Homo sapiens), sequence (P37231 whole entry, looked up): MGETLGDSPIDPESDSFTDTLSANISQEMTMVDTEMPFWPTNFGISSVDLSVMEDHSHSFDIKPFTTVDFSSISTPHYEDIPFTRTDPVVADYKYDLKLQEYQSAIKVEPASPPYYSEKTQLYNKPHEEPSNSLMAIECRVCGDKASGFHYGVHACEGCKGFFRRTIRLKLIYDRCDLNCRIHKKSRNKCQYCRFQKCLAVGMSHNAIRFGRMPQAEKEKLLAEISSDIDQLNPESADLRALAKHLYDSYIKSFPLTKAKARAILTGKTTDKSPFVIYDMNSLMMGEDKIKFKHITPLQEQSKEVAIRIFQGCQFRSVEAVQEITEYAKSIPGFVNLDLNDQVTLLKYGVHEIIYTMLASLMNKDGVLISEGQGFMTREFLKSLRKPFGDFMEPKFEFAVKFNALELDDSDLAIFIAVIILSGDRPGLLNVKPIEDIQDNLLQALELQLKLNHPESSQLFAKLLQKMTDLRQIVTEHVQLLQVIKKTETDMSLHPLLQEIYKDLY
# Outline: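 Following 5 h plating at 37C, PPARg-bla HEK293H cells receive compound or DMSO for 17 h; fluorescence intensity is recorded after LiveBLAzer B/G loading for 1 h at room temperature.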
# [7] = qHTS assay for small molecule activators of the heat shock response signaling pathway - cell viability counter screen (AID 743209); further: nearly all actives have a fitted effect of over 50% in size; further: potency means the concentration at half of the fitted maximal effect
# Outline: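 Counter screen for cytotoxicity in HeLa HSE-bla reporter cells. Treatment was 5 h at 37 C; viability was detected by luminescent ATP assay (CellTiter-Glo) in the same wells as the beta-lactamase read.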
# [8] = biological target: Peroxisome proliferator-activated receptor gamma (Homo sapiens) (UniProt P37231); assay: qHTS assay to identify small molecule antagonists of the peroxisome proliferator-activated receptor gamma (PPARg) signaling pathway (AID 743191; calls by dose curve; further: potency means the concentration at half of the fitted maximal effect; nearly all actives have a fitted effect of over 30% in size)
# Outline: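 Beta-lactamase reporter under UAS control in HEK293H PPARg-bla cells; compound treatment 17 h at 37C. Read-out: fluorescence intensity after 1 h room-temperature incubation with LiveBLAzer B/G FRET substrate.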
# [9] = qHTS assay for small molecule activators of the heat shock response signaling pathway (AID 743210; active means well fitted activation curve with a large enough effect in the signal ratio in the repeat runs, with a control signal flat, not every such curve was filed as active; the % refers to the signal ratio; further: potency means the concentration at half of the fitted maximal effect;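 on activation: HeLa cells with beta-lactamase reporter driven by heat shock elements; series mostly up to about 63 µM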)
# Outline: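 HeLa HSE-bla cells, overnight plating; cpd in DMSO 5 h, 37 C; LiveBLAzer B/G FRET substrate 2.5 h RT; fluorescence intensity read.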
smiles,measurement,setting,value
CCOc1nc2cccc(C(=O)OC(C)OC(=O)OC3CCCCC3)c2n1Cc1ccc(-c2ccccc2-c2nn[nH]n2)cc1 (centres undefined),Potency,[1],inactive
same,Potency,[2],9.76 µM (active)
same,Potency,[3],30.6 µM (active)
CCCCCCCCS(=O)C(C)Cc1ccc2c(c1)OCO2 (centres undefined),Potency,[1],27.8 µM (active)
same,Potency,[4],inactive
same,Potency,[2],inactive
same,Potency,[5],19.7 µM (active)
CCCCCCCCNC(C)C(O)c1ccc(SC(C)C)cc1 (centres undefined),Potency,[4],23.7 µM (active)
same,Potency,[6],inactive
same,Potency,[2],23.7 µM (active)
same,Potency,[3],16.8 µM (active)
same,Potency,[7],18.8 µM (active)
CCOc1ccc2nc3cc(N)ccc3c(N)c2c1,Potency,[1],11.9 µM (active)
same,Potency,[4],inactive
same,Potency,[2],inactive
CN(C)[C@@H]1C(=O)C(C(N)=O)=C(O)[C@@]2(O)C(=O)C3=C(O)c4c(O)cccc4C[C@H]3C[C@@H]12,Potency,[2],inactive
same,Potency,[3],inactive
same,Potency,[7],inactive
COc1ccc(CN2CCN(C(c3ccc(F)cc3)c3ccc(F)cc3)CC2)c(OC)c1OC,Potency,[8],26.6 µM (active)
same,Potency,[2],26.6 µM (active)
same,Potency,[3],inactive
same,Potency,[7],inactive
same,Potency,[9],inactive
CCCCCOc1ccccc1/C(=C\SC)n1ccnc1,Potency,[2],inactive
same,Potency,[3],inactive
same,Potency,[7],inactive
Cc1cc(=O)oc2cc(N(C)C)ccc12,Potency,[3],inactive
same,Potency,[7],inactive
same,Potency,[9],34.7 µM (active)
OCCN(CCO)c1nc(N2CCCCC2)c2nc(N(CCO)CCO)nc(N3CCCCC3)c2n1,Potency,[2],inactive
same,Potency,[3],inactive
Nc1cc(C(F)(F)F)ccc1S,Potency,[2],inactive
same,Potency,[5],inactive
same,Potency,[3],inactive
same,Potency,[7],inactive
CCCCC(CC)COC(=O)c1ccccc1C(=O)O (centres undefined),Potency,[4],inactive
same,Potency,[2],inactive
same,Potency,[3],inactive
CC[C@@]1(O)C(=O)OCc2c1cc1n(c2=O)Cc2c-1nc1ccccc1c2/C=N/OC(C)(C)C,Potency,[3],0.335 µM (active)
same,Potency,[7],0.473 µM (active)
COC(=O)C1=C(C)NC(C)=C(C(=O)OCCc2ccc(N3CCN(C(c4ccccc4)c4ccccc4)CC3)cc2)C1c1cccc([N+](=O)[O-])c1 (centres undefined),Potency,[2],inactive
same,Potency,[3],inactive
same,Potency,[7],inactive
CCCCCCCCOC(=O)c1ccc(O)cc1,Potency,[4],inactive
same,Potency,[5],inactive
COC(=O)c1cc(Cl)ccc1OC,Potency,[2],inactive
same,Potency,[5],inactive
same,Potency,[3],inactive
same,Potency,[7],inactive
CCc1cc(SCc2sc(-c3ccc(C(F)(F)F)cc3)nc2CN2CCN(c3ccc(OC)cc3)CC2)ccc1OCC(=O)O,Potency,[2],24.5 µM (active)
same,Potency,[3],15.4 µM (active)
same,Potency,[7],24.5 µM (active)
Nc1ccc2c3c(cccc13)-c1ccccc1-2,Potency,[3],inactive
same,Potency,[7],inactive
Cc1[nH]nc2c1N=C(c1ccccc1Cl)c1cc([N+](=O)[O-])ccc1N2,Potency,[4],48.6 µM (active)
same,Potency,[2],38.9 µM (active)
same,Potency,[3],15.4 µM (active)
same,Potency,[7],15.5 µM (active)
Nc1nc2ccccc2n1Cc1ccc(F)cc1,Potency,[3],inactive
same,Potency,[7],inactive
O=[N+]([O-])c1cc([N+](=O)[O-])c2ccc(S(=O)(=O)O)cc2c1O,Potency,[4],24.2 µM (active)
same,Potency,[2],inactive
same,Potency,[3],inactive
same,Potency,[7],inactive
Cc1ccc(O)c2ncccc12,Potency,[5],4.22 µM (active)
N#CC1(c2ccc(F)cc2)CCC(=O)CC1,Potency,[2],inactive
same,Potency,[5],inactive
same,Potency,[3],inactive
same,Potency,[7],inactive
Cc1cc2c(cc1C(F)(F)F)N(C(=O)Nc1ccc(Oc3cccnc3C)nc1)CC2,Potency,[4],inactive
same,Potency,[3],34.9 µM (active)
same,Potency,[7],inactive
O=CC=C(c1ccccc1)c1ccccc1,Potency,[4],inactive
same,Potency,[5],43.6 µM (active)
same,Potency,[3],inactive
same,Potency,[7],inactive
O=c1[nH]sc2cc(Cl)ccc12,Potency,[2],inactive
same,Potency,[3],inactive
O=C(Oc1ccccc1)c1ccccc1C(=O)Oc1ccccc1,Potency,[4],inactive
same,Potency,[2],inactive
same,Potency,[3],inactive
same,Potency,[7],inactive
CC(C)(C)C1CCC(CC2=C(O)c3ccccc3C(=O)C2=O)CC1 (centres undefined),Potency,[5],2.11 µM (active)
same,Potency,[3],inactive
same,Potency,[9],inactive
CN(C)CCCOC1(Cc2ccccc2)CCCCCC1,Potency,[3],inactive
same,Potency,[7],inactive
CCC(CN)=C(c1ccccc1)c1ccccc1,Potency,[5],inactive
same,Potency,[3],inactive
same,Potency,[7],inactive
same,Potency,[9],inactive
O=C(Nc1cccc([N+](=O)[O-])c1)c1cc2ccccc2cc1O,Potency,[2],0.195 µM (active)
same,Potency,[5],1.72 µM (active)
same,Potency,[3],inactive
same,Potency,[7],inactive
Cc1cccc(N(C)C(=S)Oc2ccc3c(c2)C2CCC3C2)c1 (centres undefined),Potency,[2],inactive
same,Potency,[3],inactive
same,Potency,[9],inactive
O=C(Nc1cccc(C(F)(F)F)c1)c1cc(Br)cc(Br)c1O,Potency,[4],inactive
same,Potency,[2],0.389 µM (active)
same,Potency,[3],10.9 µM (active)
C/C=C1/C(=O)C[C@H]2[C@@H]3CCC4=CC(=O)CC[C@]4(C)[C@H]3CC[C@]12C,Potency,[4],inactive
same,Potency,[2],inactive
same,Potency,[3],inactive
same,Potency,[7],inactive
C/C(=C(/OCCOc1ccc(Cl)cc1)c1ccc(Cl)cc1Cl)n1ccnc1,Potency,[3],42.2 µM (active)
CC1=C(C(=O)OC(C)C)C(c2cccc([N+](=O)[O-])c2)C(C(=O)OC2CN(C(c3ccccc3)c3ccccc3)C2)=C(N)N1 (centres undefined),Potency,[3],23.7 µM (active)
same,Potency,[7],10.6 µM (active)
Cc1oc(-c2ccccc2)nc1CCC(=O)c1ccc(CC2SC(=O)NC2=O)cc1 (centres undefined),Potency,[2],inactive
same,Potency,[5],13.3 µM (active)
same,Potency,[3],inactive
same,Potency,[7],inactive
NC(=O)C1(N2CCCCC2)CCN(CCCN2c3ccccc3CCc3ccc(Cl)cc32)CC1,Potency,[2],29.8 µM (active)
same,Potency,[3],16.8 µM (active)
COc1cccc(N)c1,Potency,[4],inactive
same,Potency,[3],inactive
same,Potency,[7],inactive
same,Potency,[9],inactive
CCCCCCCC(=O)[O-].CCCCCCCC(=O)[O-].[Zn+2],Potency,[2],inactive
same,Potency,[5],inactive
same,Potency,[3],inactive
same,Potency,[9],inactive
O=c1cc(-c2ccc(O)cc2)oc2cc(O)cc(O)c12,Potency,[8],21.9 µM (active)
same,Potency,[3],inactive
